Structures are written as SMILES. The panel holds about 83,000 compounds, 20% with a hit somewhere; the sample as a whole holds those more often.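 Single-dose data. Exposure time 48 hours. Values below 10 considered active.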 Unmarked numbers belong to inactive results. Calls of active or inactive are those of the source.

The assay deals with MDA-MB-468 breast. As to the kind of experiment: NCI-60 one-dose screen, 48 h (100 = growth as untreated, 0 = no growth, -100 = all killed). To be noted: 10 µM unless noted.
Turning to `COc1cc2nc(N3CCCC3)nc(NCC3CCCCC3)c2cc1OC`, the growth is -41.2% (active).
The result for `C=C1C(=O)O[C@H]2[C@H]1CC/C(CNC(=O)/C=C/c1ccc(Br)cc1)=C\CC[C@@]1(C)O[C@@H]21` reads -58.5% (active); that for `COc1cc(/C=C\C(C)=N\Nc2ccccc2)ccc1O`, 49%; that for `COc1ccc(-c2ccccc2)cc1-c1c(Nc2cc(Cl)cc(Cl)c2O)c(=O)c1=O`, -3.49% (active).
Consider `O=C(/C(=N/O)S(=O)(=O)c1ccccc1)c1cccs1`, for which the growth was 101%.
With `C[C@@H](NC(=O)c1ncnc(N)c1Cl)c1ncc(C(=O)Nc2cc(C(F)(F)F)c(Cl)cn2)s1` the figure was 92.6%; with `CCOC(=O)C1=C(C)c2ccc(OC)c(OC)c2C1`, 99.4%.
For `COc1cc(C(=O)/C=C/c2c(-c3ccc(F)cc3)nc3sc(C)cn23)cc(OC)c1OC`, the growth was 14.1%.
`CCN(CC)CCNCC(O)Cc1ccc(OC)cc1` (stereo not given): the growth is 105%.
The result for `CCc1cnn2c(NCc3ccc[n+]([O-])c3)cc(N3CCCC[C@H]3CCO)nc12` reads -56.3% (active); that for `O=c1c2ccccc2n(CC(O)CN2CCCC2)c2c(Br)cccc12` (stereo not given), 97.1%.
The result for `CN(C)CCCn1c2c(c3ncccc3c1=O)C(=O)c1ccccc1-2` reads 31.7%; that for `C=CCn1c(-c2nc3ccc(C(=C(C#N)C#N)c4ccccc4)cc3[nH]2)cc2cc(Br)ccc21`, 42.6%; that for `Cn1cc(-c2nonc2-c2cn(C)c3ccc(F)cc23)c2cc(F)ccc21`, 60.1%.
With `COc1ccc(Cn2cc(Cn3cc(C=C4C(=O)NC(=O)NC4=O)c4ccccc43)nn2)cc1` the figure was 18.5%.

Values taken from PubChem BioAssay (NCI).
